Screening data as filed in PubChem BioAssay.
Marburg entry inh: qHTS for inhibitors of binding or entry into cells for Marburg Virus; actives 1.8% (n = 300,000); Potency, µM (highest dose often 37.8 µM), for the others: at the top dose activity change, negative = inhibition, most hits filed as inhibitors; Marburg virus pseudotyped entry inhibition, cell reporter; calls by dose curve; tested in HEK293 cells
FMDV inh: High Throughput Screening for Foot and Mouth Disease Virus Antivirals; FMDV antiviral cell-based qHTS; Potency, µM (series often up to 57.9 µM), inactives show top-dose activity change, negative = inhibition, most hits filed as inhibitors; actives 1.2% (n = 410,000); AID 1159524, 2015; calls by dose curve; tested in HEK293T cells; further: read-out not given here; nearly all actives have a fitted effect of over 45% in size
VACV Venus inh: qHTS for Stage-Specific Inhibitors of Vaccinia Orthopoxvirus: Venus Reporter Primary qHTS; Vaccinia virus Venus reporter expression, fluorescence; Potency, µM (titrated, usually from 36.5 µM), inactives show top-dose activity change, negative = inhibition, usual class: inhibitors; actives 0.46% (n = 330,000); AID 720580, 2013; calls by dose curve; tested in A549 cells; further: nearly all actives have a fitted effect of over 30% in size
Lassa entry inh: qHTS for Inhibitors of binding or entry into cells for Lassa Virus. Potency, µM (top dose mostly 37.9 µM), for the others: at the highest dose activity change, negative = inhibition, most hits filed as inhibitors. Lassa virus pseudotype entry inhibition, cell reporter. actives 1.2% (n = 300,000); calls by dose curve; tested in HEK293 cells; further: nearly all actives have a fitted effect of over 50% in size
VACV mCherry inh: qHTS for Stage-Specific Inhibitors of Vaccinia Orthopoxvirus: mCherry Reporter Primary qHTS | actives 0.63% (n = 310,000) | Potency, µM (titrated, usually from 36.5 µM), for the others: top-dose activity change, negative = inhibition, actives largely listed as inhibitors | Vaccinia virus mCherry reporter infection, fluorescence; calls by dose curve; tested in A549 cells; further: nearly all actives have a fitted effect of over 35% in size
Active calls of the source: *; ! = not confirmed by another sample; [ ] = another dose, or the depositor's remark. Rows were chosen to be rich in hits. Some 3.2% of all compounds tested hit in one or more screens of this group. On the % scale 0 is the no-effect control and ±100 the full control effect; potency means the concentration at half of the fitted maximal effect.

For COc1ccccc1N1CCN(C(=O)CN(CCc2ccccc2)S(C)(=O)=O)CC1 the results were Marburg entry inh inconclusive, VACV Venus inh -19%, Lassa entry inh inconclusive and VACV mCherry inh -8%.
For COc1cccc(CN2CCC(c3nnc(SCC4CCCO4)n3C)CC2)c1O (stereo not given) the results were FMDV inh -5%, VACV Venus inh -8% and VACV mCherry inh -12%.
For COc1ccc2nc(N=Nc3ccc(N(C)C)cc3)sc2c1 the results were Marburg entry inh inconclusive, FMDV inh 13µM*, VACV Venus inh -14%, Lassa entry inh inconclusive and VACV mCherry inh -13%.
Screening OC(CNCC(c1ccc(Cl)cc1Cl)c1c[nH]c2ccccc12)c1ccccc1 (stereo not given) returned Marburg entry inh 7.9µM*, FMDV inh inconclusive, VACV Venus inh inconclusive, Lassa entry inh inconclusive and VACV mCherry inh inconclusive.
COc1ccc(/C=N/NC(=O)CCn2cnc3ccccc32)cc1 was read as Marburg entry inh 0%[14.2 µM], FMDV inh 8%, VACV Venus inh -10%, Lassa entry inh -26% and VACV mCherry inh inactive.
N#Cc1ccccc1NS(=O)(=O)c1cc2c3c(c1)CCC(=O)N3CCC2 was read as Marburg entry inh -5%[46.1 µM], FMDV inh 33%, VACV Venus inh -13%, Lassa entry inh -3% and VACV mCherry inh -7%.
Screening COc1ccc(C2(O)CC3CCC(C2)N3c2cc(C)nc(-c3ccccc3)n2)cc1 (stereo not given) returned Marburg entry inh 12µM*, FMDV inh inconclusive, VACV Venus inh -30%, Lassa entry inh 2% and VACV mCherry inh -12%.
For COc1cc(/C=C(\C#N)C(=O)Nc2nnc(C(F)(F)F)s2)ccc1OCc1ccc(C(F)(F)F)cc1C(F)(F)F the results were Marburg entry inh -19% and Lassa entry inh 15µM*.
Screening CCc1ccn2cc(-c3cc(-c4ccccc4)no3)nc2c1 returned FMDV inh 3.2µM*.
For O=C(/C=C/c1ccccc1)CCN1CCOCC1 the results were Marburg entry inh inconclusive, FMDV inh inconclusive, VACV Venus inh inconclusive, Lassa entry inh inconclusive and VACV mCherry inh 10µM*.
CC(=O)c1c(C)[nH]c(C(=O)OCc2csc(CC(=O)Nc3ccccc3C)n2)c1C was read as FMDV inh 20µM*.
CC1C=CC(C(C2C(=O)CC(C)(C)CC2=O)C2C(=O)CC(C)(C)CC2=O)S1 (stereo not given) was read as Marburg entry inh -6%[46.1 µM].
`Cc1ccc(C(=O)NNC(=O)CCCN2C(=O)/C(=C/c3ccccc3Cl)SC2=S)cc1` gave Marburg entry inh 11µM*, FMDV inh inconclusive, VACV Venus inh -4%, Lassa entry inh inconclusive and VACV mCherry inh inactive.
CCOCCCNC(=S)NCCNc1nc2c(C)cccc2cc1C#N was read as Marburg entry inh inconclusive, VACV Venus inh -22%, Lassa entry inh 2% and VACV mCherry inh -7%.
`COc1ccc(CCN2C(=O)CSC2=Nc2ccc(C(C)C)cc2)cc1OC` gave Marburg entry inh inconclusive, FMDV inh 20µM*, VACV Venus inh -30%, Lassa entry inh 1.4µM* and VACV mCherry inh -19%.
`COCCSc1nnc(NC(=O)CS(=O)(=O)c2ccc(C)cc2)s1` gave Marburg entry inh 8%[46.1 µM], FMDV inh 4%, VACV Venus inh -3%, Lassa entry inh -9% and VACV mCherry inh 0%.
Cc1cccc(OCC(=O)Nc2ccc(O)c(-c3nc4ccccc4o3)c2)c1 was read as VACV Venus inh -13% and VACV mCherry inh 0%.
Cc1ccc2sc(N(CCCN(C)C)C(=O)CCS(=O)(=O)c3ccccc3)nc2c1C was read as FMDV inh 32µM*.
`Clc1ccc(-c2nc(-c3ccncc3)no2)c(Cl)c1` gave FMDV inh 35%.
Screening COc1ccc(N=C2NC(=O)/C(=C\C=C\c3ccccc3)S2)cc1 returned Marburg entry inh -2%[46.1 µM], FMDV inh -5%, VACV Venus inh -10%, Lassa entry inh inconclusive and VACV mCherry inh 0%.
